Screening data: PubChem BioAssay, several laboratories
Hits are enriched below; roughly 1.9% of the tested compounds scored in any of these assays.
Efa HMGR inh: E. faecalis class II HMG-CoA reductase inhibition. purified E. faecalis HMGR, NADPH absorbance 340 nm kinetic. inhibition, % at 10 µM. 190,000 tested, 0.41% active. AID 1066;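 active = inhibition above a set limit, the median over all tested compounds plus 3 SD, cut at about 9.5% in these data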;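 also: enzyme runs in reverse so mevalonate oxidation gives rising NADPH absorbance; 0% = complete reaction with DMSO and 100% = background rate lacking mevalonate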
EP2 antag: inhibitors of human EP2 prostaglandin E2 receptor; P43116; inhibition, % at 25 µM; C6 glioma cells expressing human EP2, cAMP TR-FRET; cells stimulated with saturating PGE2; 260,000 tested, 0.52% active;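 active = percent inhibition above 40 after rounding to a whole number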;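 also: rat C6 glioma host cells with rolipram phosphodiesterase inhibitor present; the protocol text gives 20 µM as final concentration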
Target sequence (P43116 whole entry, looked up): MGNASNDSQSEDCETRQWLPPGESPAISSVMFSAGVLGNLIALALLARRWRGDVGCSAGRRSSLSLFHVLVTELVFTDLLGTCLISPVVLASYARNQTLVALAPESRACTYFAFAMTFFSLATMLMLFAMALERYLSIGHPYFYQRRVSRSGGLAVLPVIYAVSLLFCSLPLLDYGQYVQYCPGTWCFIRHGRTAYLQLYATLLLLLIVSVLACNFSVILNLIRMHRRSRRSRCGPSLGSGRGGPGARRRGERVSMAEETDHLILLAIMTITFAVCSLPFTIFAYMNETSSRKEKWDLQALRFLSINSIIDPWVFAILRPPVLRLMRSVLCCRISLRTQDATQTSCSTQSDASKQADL
Calpain2 inh: inhibitors of pig calpain II. purified calpain II, fluorogenic peptide substrate, 30 min. inhibition, % at 16 µM. 220,000 tested, 0.37% active. AID 1236;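 active = inhibition above about 50%, limit read from the data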
Furin inhibitor: inhibitors of human furin; 220,000 tested, 0.061% active; purified furin, fluorogenic substrate cleavage; inhibition, % at 20 µM or 30 µM; P09958; in the data active = inhibition above about 25%
EP2 mod: modulates human prostaglandin E2 receptor EP2 signaling; P43116; EP2-expressing cells, cAMP HTRF FRET, PGE2 co-stimulation; induction, % at 25 µM; 260,000 tested, 0.83% active;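 active = compounds whose cAMP rise, as percent of the full-agonist control response, exceeds 60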;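 also: rat C6 glioma line stably carrying human EP2 under a CMV promoter; the protocol text gives 20 µM as final concentration; 100% = response of wells given 1 µM PGE2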
Active calls of the source: *.

Screening Cc1nc(NC(=O)CSc2cc(C)c3ccccc3n2)c(Cl)cc1Cl returned Efa HMGR inh 2.7, EP2 antag 7.0, Calpain2 inh 13.7, Furin inhibitor -19.9 and EP2 mod 19.6.
`COc1ccccc1NC(=O)/C=C\C(=O)O` gave Efa HMGR inh -1.1, EP2 antag 5.0, Calpain2 inh 76.8*, Furin inhibitor -24.2 and EP2 mod 14.5.
Screening CC(=O)c1ccc(NC(=O)COC(=O)c2ccco2)cc1 returned EP2 antag 16.9 and EP2 mod -42.6.
For Cn1c(=O)c2c(nc(SCC(=O)NCc3ccco3)n2Cc2ccccc2)n(C)c1=O the results were EP2 antag 11.5 and EP2 mod -20.5.
Screening CCOc1ccccc1NC(=S)N1CCCc2ccccc21 returned Efa HMGR inh -0.6, EP2 antag 3.7, Calpain2 inh -11.8, Furin inhibitor -21.7 and EP2 mod 50.7.
For CCOc1ccc(NC(=O)Cn2nc(-c3cc(C)oc3C)cc(N)c2=O)cc1 the results were EP2 antag 4.1 and EP2 mod -48.2.
Screening CC(C)COP(=O)(OCC(C)C)C(Nc1ccccc1)c1ccc(F)cc1 (stereo not drawn) returned Efa HMGR inh -0.3, EP2 antag 1.7, Calpain2 inh 27.3, Furin inhibitor 9.0 and EP2 mod 44.2.
O=C1OCc2cc(NC(=O)C3CCCCC3)ccc21 was read as Efa HMGR inh -1.7, EP2 antag 4.8, Calpain2 inh 51.9*, Furin inhibitor -18.9 and EP2 mod -6.2.
COc1ccc(/C=N/Nc2nc(N3CCCC3)nc(N3CCCC3)n2)cc1 was read as Efa HMGR inh 1.4, EP2 antag 5.4, Calpain2 inh 20.8, Furin inhibitor -13.0 and EP2 mod -24.8.
COc1ccc([C@@H]2C[C@H](C(=O)Nc3cccnc3)N(C)S(=O)(=O)N2)cc1 was read as EP2 mod -53.4.
C=CCn1c(=O)c(C(=O)NCC)c(O)c2ccccc21 was read as EP2 antag -0.6 and EP2 mod 69.7*.
Screening COC(CNC(=O)CNC(=S)N(Cc1ccccc1)Cc1cccnc1)OC returned Efa HMGR inh 9.6*, EP2 antag 3.9, Calpain2 inh -14.2, Furin inhibitor -22.8 and EP2 mod -5.5.
For CCN(CC)c1c(-c2ccccc2)c2cc(C)ccc2[nH]c1=O the results were Efa HMGR inh -11.4, EP2 antag 10.4, Calpain2 inh -4.3, Furin inhibitor -15.7 and EP2 mod 60.6*.
Screening COc1ccc(CCn2nnnc2C(c2ccc(F)cc2)N2CCN(C)CC2)cc1OC (stereo not drawn) returned EP2 antag 6.8 and EP2 mod -9.1.
`CCOC(=O)N1CCC(Nc2ccc(N3C(=O)C4CCCCC4C3=O)cc2[N+](=O)[O-])CC1` (stereo not drawn) gave Efa HMGR inh -2.7, EP2 antag 8.3, Calpain2 inh 98.2*, Furin inhibitor 5.4 and EP2 mod -19.2.
For NCC[C@@H](O)C(=O)N[C@@H]1C[C@H](N)[C@@H](O[C@H]2O[C@H](CN)[C@@H](O)[C@H](O)[C@H]2O)[C@H](O)[C@H]1O[C@H]1O[C@H](CO)[C@@H](O)[C@H](N)C1O (stereo partly drawn) the results were EP2 antag 6.5 and EP2 mod -3.1.
For O=C(c1ccc2c(c1)OCO2)N1CCc2nc(N3CCOCC3)[nH]c(=O)c2C1 the results were EP2 antag 8.1 and EP2 mod -4.2.
`COc1ccc(C(=O)Nc2ccc(S(=O)(=O)NC(C)(C)C)cc2)cc1[N+](=O)[O-]` gave Efa HMGR inh -13.8, EP2 antag 5.3, Calpain2 inh 53.6*, Furin inhibitor -10.5 and EP2 mod -34.9.
`CC(=O)Nc1ccc(NC(=O)Cc2ccc(S(=O)(=O)N3CCCCC3)s2)cc1` gave Efa HMGR inh -6.9, EP2 antag 4.2, Calpain2 inh 77.4*, Furin inhibitor -16.1 and EP2 mod -21.1.
C(=N\N1CCN(C2c3ccccc3-c3ccccc32)CC1)/c1ccncc1 was read as Efa HMGR inh 0.3, EP2 antag 9.4, Calpain2 inh 8.2, Furin inhibitor 4.2 and EP2 mod 61.1*.
Screening CCc1cc2c(C)cc(C)cc2nc1SCC(=O)NCc1ccc2c(c1)OCO2 returned EP2 antag 19.4 and EP2 mod 72.0*.
Screening COc1ccc(-n2ncc3c(NCc4cccs4)ncnc32)cc1 returned Efa HMGR inh 2.3, EP2 antag 9.0, Calpain2 inh 8.1, Furin inhibitor -10.3 and EP2 mod -30.6.
For N#CC1=C(N)NC(SCc2ccc(F)cc2)=C(C#N)C12CCCCC2 the results were Efa HMGR inh -4.8, EP2 antag 21.3, Calpain2 inh 65.9*, Furin inhibitor -13.6 and EP2 mod -59.1.
For Cc1nc2c([nH]1)C1(CCN(Cc3ccccc3)CC1)C(C#N)=C(N)O2 the results were Efa HMGR inh 17.3*, EP2 antag 12.5, Calpain2 inh 1.0, Furin inhibitor -18.2 and EP2 mod 2.8.
Screening CS(=O)(=O)N1CCCC(C(=O)NCc2ccco2)C1 (stereo not drawn) returned Efa HMGR inh -1.4, EP2 antag 7.5, Calpain2 inh -2.6, Furin inhibitor -13.3 and EP2 mod 4.0.
`CC(C)CC(=O)NC(=S)Nc1cccc2nsnc12` gave Efa HMGR inh 1.0, EP2 antag 23.9, Calpain2 inh -15.8, Furin inhibitor -20.4 and EP2 mod 10.4.
Nc1cccc(Oc2ccc([N+](=O)[O-])cc2)c1 was read as Efa HMGR inh 10.1*, EP2 antag 3.8, Calpain2 inh 2.4, Furin inhibitor -20.5 and EP2 mod -15.9.
COc1ccc(C2C(C(C)=O)=C(Nc3ccccc3)CC(C)(O)C2C(C)=O)cc1OC (stereo not drawn) was read as Efa HMGR inh 13.6*, EP2 antag 8.9, Calpain2 inh 3.5, Furin inhibitor -16.6 and EP2 mod 21.9.
`CC1CCN(S(=O)(=O)c2cccc(C(=O)Oc3ccc([N+](=O)[O-])cc3)c2)CC1` gave Efa HMGR inh -8.2, EP2 antag 39.7*, Calpain2 inh 19.6, Furin inhibitor -8.6 and EP2 mod -94.6.
`CCN1CCN(C(C)C(=O)Nc2ccc(F)c(Cl)c2)CC1` (stereo not drawn) gave EP2 antag 2.5 and EP2 mod -5.7.
`CC1(C)CC(=O)c2sc(NC(=O)c3ccccc3)nc2C1` gave Efa HMGR inh -1.4, EP2 antag 6.1, Calpain2 inh 2.7, Furin inhibitor -19.0 and EP2 mod -31.3.
COc1ccc(C2N=C(N)N=C(N)N2c2ccc(C)cc2)cc1 (stereo not drawn) was read as Efa HMGR inh 2.4, EP2 antag -6.4, Calpain2 inh -16.7, Furin inhibitor -12.4 and EP2 mod 6.1.
C=CCn1c(CNC(=O)c2cccc(C)c2)n[nH]c1=S was read as EP2 antag 2.4 and EP2 mod 4.2.
Cc1cc2nc(CCN3CCOCC3)n(S(=O)(=O)c3ccc(C(C)(C)C)cc3)c2cc1C was read as Efa HMGR inh 3.5, EP2 antag 1.9, Calpain2 inh -66.3, Furin inhibitor -5.8 and EP2 mod 61.4*.
Nc1nc(-c2cc(-c3cccc4ccccc34)nc(N)n2)cc(-c2cccc3ccccc23)n1 was read as EP2 antag 57.2* and EP2 mod -9.9.
